# Results: PubChem BioAssay (Tox21)
# Results filed as inconclusive are left out. Values without a mark were called inactive. Calls of active or inactive are those of the source. Calls come from the whole dose curve.
# Test: p53 small molecule agonists, cell-based qHTS assay: qHTS cell viability counter screen (AID 1963581); note: nearly all actives have a fitted effect of over 45% in size
# Details: p53RE-bla HCT-116 viability, ATP luminescence, 16 h; series mostly up to 66 µM; activity change, negative = cytotoxicity: at the top concentration
# Source text: National Center for Advancing Translational Sciences [NCATS]
# Division of Preclinical Innovation [DPI]
# U.S. Environmental Protection Agency [EPA]
# National Institutes of Environmental Health Sciences [NIEHS]
# National Toxicology Program [NTP]
# U.S. Food and Drug Administration [FDA]
# p53, a tumor suppressor protein, is activated following cellular insult, including DNA damage and other cellular stresses. The activation of p53 regulates cell fate by inducing DNA repair, cell cycle arrest, apoptosis, or cellular senescence. The activation of p53, therefore, is a good indicator of DNA damage and other cellular stresses. The CellSensor p53RE-bla HCT-116 cell line (Invitrogen) contains a stably integrated beta-lactamase reporter gene under control of the p53 response elements. The activation of the reporter gene under culture conditions can be detected by fluorescence intensity. This cell line was used to screen the Tox21 compound library in a 1536-well plate format and to identify agonists that activate the p53 signaling pathway. The cytotoxicity of the Tox21 compound library against the p53 RE-bla HCT-116 cell line was tested in parallel by measuring the intra cellular ATP content in the same wells.
# Tox21 Assay Protocol Summary:
# The p53RE-bla cells were dispensed at 4,000 cells/5 ul/well in 1536-well black wall/clear bottom plates using a Multidrop dispenser. After the assay plates were incubated at a 37 C/5% CO2 incubator for 5 hours, 23 nL of compounds dissolved in DMSO, positive controls or DMSO only was transferred to the assay plate by a pin tool. The plates were incubated at 37 C for 16 hours. After 1 uL of LiveBLAzerTM B/G FRET substrate was added using a Flying Reagent Dispenser, the plates were incubated at room temperature for 2 hours, and fluorescence intensity was measured by an Envision plate reader. For cell viability readout that measures cytotoxicity, 4 ul/well of CellTiter-Glo reagent was added into the assay plates using a Flying Reagent Dispenser. After 30 min incubation at room temperature, the luminescence intensity in the plates was measured using a ViewLux plate reader.
# % is set by controls: 0 for no effect and ±100 for the full control effect.
Structure (SMILES),"activity change, negative = cytotoxicity",Potency
CC(Oc1cccc(Cl)c1)C(=O)O (stereo not given),-16%,
CCOC(=O)COc1cc(-c2nn(C)c(OC(F)F)c2Cl)c(F)cc1Cl,-14.4%,
O=C1C(Cl)C(CCl)CN1c1cccc(C(F)(F)F)c1 (stereo not given),8.4%,
BrCCCCCCBr,-0.102%,
O=C1NCN(c2ccccc2)C12CCN(CC1COc3ccccc3O1)CC2 (stereo not given),-3.57% [at 30.3 µM],
NCCCNCCCN,10.8%,
c1ccc2cc3c(cc2c1)-c1cccc2cccc-3c12,0%,
O=C(N[C@H](c1ccccc1)[C@@H]1CN2CCC1CC2)c1c(Cl)ccc(C(F)(F)F)c1Cl,13.4%,
O=S(=O)(NS(=O)(=O)C(F)(F)F)C(F)(F)F,-28.6%,
COc1ccc(/C(=C/C(=O)N2CCOCC2)c2ccc(Cl)cc2)cc1OC,14.4%,
CNC(=O)Oc1cc(C)cc(C(C)C)c1,-3.78%,
CC(C)=CC1C(C(=O)OCc2coc(Cc3ccccc3)c2)C1(C)C (stereo not given),,inactive
CCOP(=O)(OCC)O/C(=C/Cl)c1ccc(Cl)cc1Cl,0.953%,
CCC(=O)C(CCN(C)C)(c1ccccc1)c1ccccc1,8.95% [at 30.3 µM],
CCOC1Oc2ccc(OS(C)(=O)=O)cc2C1(C)C (stereo not given),7.5%,
CCCN(CCC)C(=O)Cc1c(-c2ccc(Cl)cc2)nc2ccc(Cl)cn12,-3.67% [at 30.3 µM],
COC1=CC(=O)O[C@@H](/C=C/c2ccccc2)C1,-4.08%,
COc1ccc(C(=O)c2c(C)n(CCN3CCOCC3)c3ccccc23)cc1,12.3% [at 30.3 µM],
Nc1ccc([N+](=O)[O-])cc1[N+](=O)[O-],0%,
NC(=S)C(N)=S,1.38%,

Structure (SMILES),"activity change, negative = cytotoxicity",Potency
C=CC(=C)C,0%,
CC(=O)O[C@H]1CC[C@@]2(C)C(=CC[C@@H]3[C@@H]2CC[C@]2(C)C(=O)CC[C@@H]32)C1,-13.4%,
CC(C)N(C(=O)SC/C(Cl)=C/Cl)C(C)C,4.9%,
CC1=C2C[C@H]3[C@@H](CC=C4C[C@@H](O)CC[C@@]43C)[C@@H]2CC[C@]12O[C@@H]1C[C@H](C)CN[C@H]1[C@H]2C,-13.8% [at 30.3 µM],
CN(C)C1CCCCC1,3.22%,
C[C@H](CN1CCOCC1)C(C(=O)N1CCCC1)(c1ccccc1)c1ccccc1,2.19%,
CNNC,3.94%,
CSc1nc(N=[N+]=[N-])nc(NC(C)C)n1,8.66%,
N#CC(O)c1ccccc1 (stereo not given),-4.53%,
CCCCCCC(=O)CCCCCC/C=C/C[C@@H](O)[C@H](O)[C@@](N)(CO)C(=O)O,17.4% [at 13.5 µM],
CCN(CC)C(C)C(=O)c1ccccc1 (stereo not given),11.8% [at 30.3 µM],
NC1CCC(CC2CCC(N)CC2)CC1 (stereo not given),-3.36%,
Fc1ccc(C2(Cn3cncn3)OC2c2ccccc2Cl)cc1 (stereo not given),-18.7%,
COC(N)=O,3.69%,
CSC1=N[C@@](C)(c2ccccc2)C(=O)N1Nc1ccccc1,17.8%,
O=C(CCCCl)c1ccc(F)cc1,11.8% [at 30.3 µM],
CCCN(CCC)CCc1c[nH]c2ccccc12,9.1%,
CC(C)COP(=O)(OCC(C)C)OCC(C)C,0.377%,
CNC(=O)Oc1cc(C)c(N(C)C)c(C)c1,9.12%,
O=C(NC(=O)c1c(F)cccc1F)Nc1cc(Cl)c(OC(F)(F)C(F)F)c(Cl)c1,-9.38%,
